NOMO-1 viab: NOMO-1 AML cell viability reduction, primary screen, STK33 inhibitor project, CellTiter-Glo luminescence; inhibition, % (no concentration beside the values); AID 2330, 2010; 7.5% of 37,000 active; NOMO-1 AML viability, 72 h; in the data active = inhibition above about 80%; inconclusive = no clear call, values can overlap the other calls
PD-1 reverse act: activators reversing PD-1 mediated T-cell inhibition, primary screen, luminescence, primary human CD4 T cells, PD-L1 beads; activation, % (test concentration not listed); CellTiter-Glo 96 h; 29,000 tested, under 10 active; call rule not given here;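 also: 0% = median vehicle wells and 100% = positive control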
Shh pathway inh: Hedgehog pathway signaling inhibitors, primary screen, luminescence, Shh-LIGHT2 cells, Gli-luciferase; Shh-LIGHT2 Gli-luciferase reporter, 30 h; inhibition, % (no concentration beside the values); 2.1% of 22,000 active;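 active = mean inhibition across valid replicates above about 65%, limit read from the data; inconclusive = mean under the limit, yet half or more replicates past it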;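 also: pathway switched on by Shh-conditioned medium diluted 1 in 25 in low serum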
MITF inhib: inhibitors of MITF, primary screen, MITF inhibitor project, cell-based, luminescence | inhibition, % (concentration not given with the values) | AID 2240, 2010 | 0.28% of 37,000 active | TRPM1 promoter luciferase, 24 h; in the data active = inhibition above about 85%; inconclusive = no clear call, values can overlap the other calls; inactive = below about 68%;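 also: human melanocyte line stably carrying TRPM1 promoter luciferase reporter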
Numbers without * were called inactive; ? = inconclusive; · = not tested or not shown. In the library only some 7.9% were active in any assay of this set; here they are far more common.

SMILES	NOMO-1 viab	PD-1 reverse act	Shh pathway inh	MITF inhib
COc1ccc(S(=O)(=O)N(C)C[C@@H]2Oc3ccc(NC(=O)Nc4ccc5c(c4)OCO5)cc3CC(=O)N([C@H](C)CO)C[C@H]2C)cc1	-12	·	-44	0
O=C1CN(C(=O)/C=C/c2ccccc2)C(c2ccccc2)c2cc(Br)ccc2N1 (stereo unspecified)	89*	-3	·	34
COC(=O)c1sc(=S)sc1C(=O)OC	96*	-8	9	-10
O=C(O)CSc1nnc2n(CCc3ccccc3)c(=O)c3c4c(sc3n12)CCCC4	1	·	·	-18
COc1cc(/C=C/C(=O)N2CCC=CC2=O)cc(OC)c1OC	119*	·	84*	62
Cc1ccc(F)cc1NC(=O)CCCSc1nc(-c2ccco2)cc(C(F)(F)F)n1	23	1	·	-12
COc1cccc(OC)c1C(=O)NCCCO	35	·	·	-27
COc1ccc(OC)c(CN=c2c([N+](=O)[O-])nn(-c3ccc(Cl)cc3)n2O)c1	49	-1	·	31
CC1(C)CC(=O)C2=C(C1)Nc1ccccc1N(C(=O)C(F)(F)F)C2c1ccc(Cl)cc1Cl (stereo unspecified)	87*	0	-11	25
COc1ccc(Cl)cc1NC(=O)CSc1nnc(-c2ccc(Br)cc2)o1	3	0	·	-5
COC(=O)C1=CO[C@@H](O[C@@H]2O[C@H](CO)[C@@H](O)[C@H](O)[C@H]2O)[C@H]2[C@@H]1[C@H](OC(=O)/C=C\c1ccc(O)cc1)C[C@]2(C)OC(C)=O	8	0	11	-2
Cc1ccc(S(=O)(=O)N(C)C[C@H]2OCCCC[C@@H](C)Oc3ccc(NS(=O)(=O)c4ccccc4)cc3C(=O)N([C@H](C)CO)C[C@@H]2C)cc1	36	-6	60	29
Cc1ccc(S(=O)(=O)Nc2ccc3c(c2)CC(=O)N([C@H](C)CO)C[C@H](C)[C@H](CN(C)Cc2ccc4c(c2)OCO4)O3)cc1	31	1	44	10
Cc1ccccc1OCC(=O)Nc1cccc(NC(=O)C(C)C)c1	30	1	·	-25
C[C@@H]1CN([C@H](C)CO)C(=O)Cc2cc(NC(=O)CCCCCC(=O)Nc3ccccc3N)ccc2O[C@@H]1CN(C)Cc1ccc(-c2ccccc2)cc1	141*	-3	·	27
O=[N+]([O-])c1cccc(-c2nn(-c3ccccc3)cc2CNCc2ccccc2)c1	93*	-9	·	-20
N#Cc1ccccc1NC(=O)CCCN1C(=O)c2ccccc2C1=O	14	0	·	7
CC(C)c1ccc(NC(=O)CSc2n[nH]c(-c3ccccc3Cl)n2)cc1	-3	-1	·	-50
C[C@H]1CN([C@@H](C)CO)C(=O)c2cccc(NC(=O)C3CC3)c2O[C@H]1CN(C)Cc1ccc(C(=O)Nc2ccccc2N)cc1	94*	-2	·	14
Cc1ccc(C)n1-c1ccc(C(=O)OCC(=O)c2ccc(Cl)cc2)cc1	121*	-1	46	-13
COC(=O)Nc1nc2ccc(SC(C)C)cc2[nH]1	118*	·	-72	4
COc1ccc2nc(NCc3ccc(OC)c(OC)c3OC)sc2c1	35	·	·	-21
C[C@H](CO)N1C[C@H](C)[C@@H](CN(C)Cc2ccc3c(c2)OCO3)Oc2c(NC(=O)Nc3ccc4c(c3)OCO4)cccc2C1=O	49	-4	-50	-35
O=C(COc1ccc2ccccc2c1)Nc1ccc(O)cc1C(=O)O	9	·	·	6
C[C@@H]1CN([C@H](C)CO)C(=O)Cc2cc(NC(=O)Nc3cccc4ccccc34)ccc2O[C@@H]1CN(C)Cc1ccc(-c2ccccc2)cc1	94*	-3	20	0
SMILES	NOMO-1 viab	PD-1 reverse act	Shh pathway inh	MITF inhib
COc1ccc2cc1Oc1ccc(cc1)C[C@H]1c3cc(c(OC)cc3CCN1C)Oc1c(OC)c(OC)cc3c1[C@H](C2)N(C)CC3	121*	·	-26	-61
C[C@H](CO)N1C[C@H](C)[C@H](CN(C)S(=O)(=O)c2ccc(Cl)cc2)Oc2c(NC(=O)Nc3ccc(C(F)(F)F)cc3)cccc2C1=O	53	-3	100*	10
CC(=O)Oc1cc(OC(C)=O)c2c(c1)O[C@H](c1ccc(OC(C)=O)c(OC(C)=O)c1)[C@H](OC(C)=O)C2	63	·	11	0
C=CCSc1ncc2c(=S)[nH]c(=S)[nH]c2n1	12	0	65*	71
Cc1ccc(N=Cc2cc3ccccc3nc2Cl)cc1Cl	114*	-4	89*	16
NNC(=O)CCCSc1nc2ccccc2s1	9	0	-3	52
COc1cc(/C=C/C(=O)CC(=O)/C=C/c2ccc(O)c(OC)c2)ccc1O	107*	·	32	4
C[C@H](CO)N1C[C@H](C)[C@@H](CN(C)Cc2ccc(Oc3ccccc3)cc2)Oc2ccc(NC(=O)Nc3ccc4c(c3)OCO4)cc2C1=O	32	0	·	-8
C[C@@H]1CN([C@@H](C)CO)C(=O)Cc2cc(NC(=O)Nc3ccc(C(F)(F)F)cc3)ccc2O[C@@H]1CN(C)S(=O)(=O)c1ccccc1	112*	-5	-43	44
CN(C)/C=N/C1N=C(C2CC2)N(C)C(=O)N1 (stereo unspecified)	13	1	-30	-3
O=C1CN(/N=C/c2ccc([N+](=O)[O-])o2)C(=O)N1	45	1	-5	14
Cc1sc2nc(SCc3cc(=O)[nH][nH]3)nc(N)c2c1C	6	0	·	-11
O=C(c1ccccc1)c1cc[n+](Cc2ccccn2)cc1	63	0	·	8
NC(=O)c1ccccc1NC(=O)COc1cc(Cl)c(Cl)cc1Cl	23	-1	·	-25
C[C@H]1CN([C@@H](C)CO)C(=O)c2cccc(NS(=O)(=O)c3ccc(Cl)cc3)c2O[C@H]1CN(C)Cc1ccc(C(=O)Nc2ccccc2N)cc1	118*	-1	·	3
C[C@H]1CN([C@@H](C)CO)C(=O)c2cc(NC(=O)Nc3ccc(F)cc3)ccc2O[C@H]1CN(C)Cc1ccc2c(c1)OCO2	92*	-1	-25	7
COc1ccc(NC(=O)Nc2cccc3c2O[C@H](CN(C)Cc2ccc(Cl)c(Cl)c2)[C@@H](C)CN([C@@H](C)CO)C3=O)cc1	91*	·	4	2
C[C@@H]1CN([C@@H](C)CO)C(=O)c2cccc(NC(=O)c3nc4ccccc4s3)c2O[C@@H]1CN(C)S(=O)(=O)c1ccc(Cl)cc1	113*	-2	20	60

Source: PubChem
